# Bioassay records (PubChem)
# Myeloid diff 2: compounds promoting myeloid differentiation | ER-HoxA9 myeloid progenitors, lysozyme-GFP differentiation, flow cytometry | calls only at 10 µM | 360,000 tested, 1% active | AID 624256;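 active = normalized GFP-positive differentiation at or above the plate's own cutoff, the solvent-only control mean plus 3 SD; inconclusive = no clear call, values can overlap the other calls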;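 note: cells exposed to compound for four days before flow analysis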
# CRFBP-R2 agonist: CRF-BP/CRF-R2 complex agonism; activation, % at 13.2 µM; 350,000 tested, 0.46% active; HEK293 CRF-R2/CRF-BP, calcium dye fluorescence (FLIPR); percent of saturating CRF peptide response;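 active = activation of at least 50%, plus an integration ratio under a set limit after plate pattern correction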;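 note: plate controls were neutral control wells without compound for no effect and CRF at EC100 for full effect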
# IDE inh: cellular human IDE inhibition; P14735; HEK cells, FAbetaB cleavage, fluorescence polarization; inhibition, % at 5.59 µM; 320,000 tested, 0.41% active; AID 434962;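 active = percent inhibition above the average of all tested compounds plus 3 SD, set per screening campaign, cut at about 16% in these data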;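 note: IDE supplied by intact live HEK cells; FP after avidin binding of uncleaved biotin substrate so inhibition keeps polarization high; 0% = DMSO wells and 100% = 60 µM reference IDE inhibitor Ii1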
# CRFBP-R2 block: blocks CRF-induced signaling of the CRF-BP/CRF-R2 complex; HEK293 CRF-R2/CRF-BP, CRF-induced calcium fluorescence; inhibition, % at 11.8 µM; 350,000 tested, 0.59% active;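 active = inhibition of the ligand-induced calcium signal above about 50% at the single tested concentration, limit read from the data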
# IDE act: activators of human insulin-degrading enzyme in cells. 340,000 tested, 0.073% active. activation, % at 5.96 µM. HEK cells, FAbeta-B cleavage, fluorescence polarization; 0% vehicle, 100% cell-free pure enzyme wells. P14735;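 active = activation above the mean of all tested compounds plus 3 SD, set per screening campaign, cut at about 17% in these data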
# TPT1 inh: C. albicans TPT1 enzyme inhibition; recombinant caTPT1, FP RNA substrate dephosphorylation; inhibition, % at 5 µM; 300,000 tested, 0.81% active; AID 1962;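 active = inhibition above the mean of all tested compounds plus 3 SD, set per screening campaign, cut at about 24% in these data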;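 note: plate controls were DMSO alone for no effect and ferristatin control at 100 nM for full effect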
# caTPT1 confirm: confirmation of Candida albicans TPT1 inhibitors; shares compounds with TPT1 inh; recombinant caTPT1, fluorescence polarization, RNase T1 coupled; inhibition, % at 5 µM; 2,400 tested, 74% active; AID 2149;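 active = inhibition above the primary screen limit, the mean inhibition of all tested compounds plus 3 SD, cut at about 25% in these data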
# RNase T1 inh: counter-screen for TPT1 inhibitors: inhibitors of Aspergillus oryzae RNase T1; shares compounds with TPT1 inh; RNase T1 cleavage, fluorescence polarization, 1536-well; inhibition, % at 5 µM; 2,400 tested, 83% active; AID 2153;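 active = inhibition above the solvent-only control well mean plus 3 SD, limit set per screening run, cut at about 23% in these data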;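 note: plate controls were DMSO wells with enzyme for no effect and wells without RNase T1 for full effect; inhibitors block cleavage so intact labeled substrate keeps polarization high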
# Target sequence (P00651 whole entry, looked up): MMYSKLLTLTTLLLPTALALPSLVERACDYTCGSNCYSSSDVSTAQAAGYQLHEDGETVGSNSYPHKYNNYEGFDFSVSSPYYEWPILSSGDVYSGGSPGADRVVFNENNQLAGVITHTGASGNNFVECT
# IDE inh confirm: confirmation of human insulin-degrading enzyme inhibitors in cells; 1,200 tested, 51% active; HEK cells, FAbetaB cleavage, fluorescence polarization; inhibition, % at 5.59 µM; shares compounds with IDE inh;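 active = mean inhibition across triplicate wells above the cutoff set by the earlier primary insulin-degrading enzyme screen, cut at about 16% in these data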;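 note: 0% = DMSO wells and 100% = 60 µM reference IDE inhibitor Ii1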
# HEK cytotox: counter-screen for IDE inhibitors: cytotoxicity in HEK cells; shares compounds with IDE inh; HEK293 cytotoxicity, ATP luminescence; inhibition, % at 5.59 µM; 1,200 tested, 28% active; in the data active = inhibition above about 22%;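 note: 0% = vehicle wells and 100% = reference cytotoxic drug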
# An asterisk follows results filed as active; i = inactive; ? = inconclusive; . = no result given; + = active, no number. A selection: hits, their analogues and other compounds. The true share with any hit is near 2.6%.
SMILES,Myeloid diff 2,CRFBP-R2 agonist,IDE inh,CRFBP-R2 block,IDE act,TPT1 inh,caTPT1 confirm,RNase T1 inh,IDE inh confirm,HEK cytotox
CN(C)c1ccc(/C=C(/NC(=O)c2ccccc2)C(=O)NCCN2CCOCC2)cc1,i,2,17*,-9,-1,49*,11,17,10,6
Cn1cc(/C=C/c2cc[n+](C)cc2)c2cc(F)ccc21,?,41,31*,-49,-25,40*,49*,56*,75*,77*
CCC(=O)N1CCN(c2nc(-c3ccc(Cl)cc3)cs2)CC1,i,-4,18*,19,-15,2,.,.,10,19
Cn1c(N)c(-c2ccccc2)c2ccc([N+](=O)[O-])cc2c1=O,i,123*,25*,-125,-9,84*,89*,92*,25*,27*
CCOC(=O)c1ccc(CNC(=O)Cn2nnc(-c3ccccc3F)n2)o1,i,-1,-3,9,2,-1,.,.,.,.
Cc1cc(C)c2c(=O)n(CC(=O)Nc3ccc(Br)c(C)c3)sc2n1,i,13,61*,-15,-51,1,.,.,19*,22
CC1CCN(Cc2cc(=O)oc3ccc4ccccc4c23)CC1,i,-2,7,-3,5,-1,.,.,.,.
O=C(CN1C(=O)S/C(=C\c2cc(Cl)c(O)c(Cl)c2)C1=O)Nc1ccccc1,i,12,21*,-20,-26,96*,100*,108*,23*,6
CCOC(=O)c1c(/N=C/c2ccc(OC)cc2O)sc2c1CCN(C)C2,i,3,2,-4,6,-4,.,.,.,.
O=C(/C=C/c1ccc(N2CCC(c3ccccc3)=N2)cc1)c1ccccc1,.,311*,112*,-284,.,115*,119*,114*,63*,15
CC(NC(=O)c1cccs1)C(c1cccs1)N1CCOCC1 (stereo not given),i,0,0,-6,-2,-1,.,.,.,.
C/C(=N/NC(=O)c1ccncc1)c1cc2ccc(O)cc2oc1=O,i,191*,21*,-38,-17,60*,-11,9,26*,7
COc1cc(/C=C2\SC(=Nc3ccccc3)NC2=O)cc(Cl)c1O,i,213*,134*,-159,-112,105*,114*,110*,150*,28*
O=C(NCCCN1CCCC1=O)C(=O)NCC1OCCN1S(=O)(=O)c1ccc(Cl)cc1 (stereo not given),i,-2,2,5,10,1,.,.,.,.
CN(CC(=O)Nc1ccc(F)c(F)c1F)C(=O)CN1C(=O)C2CCCCC2C1=O (stereo not given),i,-1,1,6,6,1,.,.,.,.
CCCCOCCCNC(=O)C[C@@H]1C[C@@]2(C(=O)OC)CCCCC=C2N(Cc2ccccc2)C1=O,i,.,.,.,.,.,.,.,.,.
CN(C)c1ccc(/C=C/C(=O)c2cccnc2)cc1,i,120*,30*,-59,-108,93*,100*,100*,43*,11
O=C(O)CC(CC(=O)Nc1nncs1)c1ccccc1 (stereo not given),i,3,7,15,5,-1,.,.,.,.
CCOc1ccc(CN(C(=O)c2cc(=O)c3cc(C)cc(C)c3o2)C2CCS(=O)(=O)C2)cc1 (stereo not given),?,-1,9,7,2,-3,.,.,.,.
CN1CCc2c(sc(NC(=O)c3ccc(S(=O)(=O)N4CCCCCC4)cc3)c2C(N)=O)C1,+,127*,25*,-146,-18,119*,126*,125*,4,19
CCCN1C(=O)/C(=C/C=C2\N(CC)c3ccccc3C2(C)C)SC1=S,+,169*,16*,-212,-29,178*,138*,125*,114*,17
CCOc1ccc(N2C(=O)CC(NCCNc3ccc(C(=O)c4cccs4)cc3)C2=O)cc1 (stereo not given),i,0,-5,3,-4,-1,.,.,.,.
COC(=O)[C@@]1(Cc2ccc(F)cc2)[C@H]2c3cc(C(=O)N(C)C)n(CC4CC4)c3C[C@H]2CN1C(=O)c1ccccc1,i,.,.,.,.,.,.,.,.,.
OCC[C@@H]1C[C@H](O)[C@@H](O)[C@]2(Cc3ccccc3CO2)O1,i,-1,4,2,4,0,.,.,.,.
CCNC(=S)NNC(=O)c1csc(C)c1,i,-3,1,16,-2,-20,.,.,.,.
SMILES,Myeloid diff 2,CRFBP-R2 agonist,IDE inh,CRFBP-R2 block,IDE act,TPT1 inh,caTPT1 confirm,RNase T1 inh,IDE inh confirm,HEK cytotox
CC(=O)c1sc(N/N=C\c2c(O)ccc3ccccc23)nc1C,i,15,23*,-31,-13,117*,124*,120*,39*,38*
COc1ccc(-c2ccc3c(c2)c(Sc2ccccc2)c(-c2ccccc2)n3C)cc1,i,.,.,.,.,.,.,.,.,.
COc1cccc(N2CCN(C(=O)C3CCN(C(=O)Nc4ccccc4)CC3)CC2)c1,i,-3,.,-5,.,.,.,.,.,.
COc1cccc(NS(=O)(=O)NC(=O)c2c(C)[nH]c3ccccc23)c1,i,0,1,-2,1,-1,.,.,.,.
Cc1cccc(-c2ccc3[nH]c4c(c3c2)CCN2C[C@H]3[C@H](C)ON(C)[C@H]3C[C@@H]42)c1,i,2,.,-1,.,.,.,.,.,.
CN(Cc1ccc(F)cc1)S(=O)(=O)c1nnc(NC(=O)c2ccccc2)s1,i,7,0,14,1,2,.,.,.,.
CC(C)=C(C#N)c1nc2ccccc2s1,i,2,38*,-6,-5,25*,8,9,-3,16
CC[n+]1c(/C=C/C=C/N(C(C)=O)c2ccccc2)sc2cc(OC)ccc21,.,146*,40*,-127,.,56*,76*,81*,35*,63*
CCOC(=O)/C(C#N)=C\C=C1C=CN(C)C=C1,+,46,52*,-19,-38,158*,173*,167*,38*,11
CCN(CC)c1ccc(/C=C2\C(=O)c3ccc(C(=O)O)cc3C2=O)cc1,i,248*,141*,-243,-106,143*,122*,116*,26*,12
Cc1cc(-c2nnc(CCC(=O)NC(C)c3ccc(F)cc3)o2)no1 (stereo not given),i,-1,0,13,0,0,.,.,.,.
CSC1=NSC2=NC(=O)/C(=C\c3coc4ccccc4c3=O)C(=N)N12,i,197*,43*,-201,-63,62*,61*,65*,46*,6
CCOc1ccc(-n2c(SCc3ccc(C#N)cc3)nnc2-c2cccnc2)cc1,i,0,15,19,-11,0,.,.,.,.
